In all, about 1,400 compounds went through this assay and about 350 (25%) were called active. Not shown: some 2% with an inconclusive outcome. How the calls were made is not given here. A selection follows. Entries with a potency or affinity are not part of this list.
Experiment: inhibitors of Clostridioides difficile proliferation – 4-point retest, confirmation (AID 1224921);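 further: plate controls were DMSO wells for no effect and levofloxacin 16 µg/mL wells for full effect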
Details: Clostridioides difficile clinical isolate growth, OD600, 24 h, active compounds read low; at 30 µM unless noted

Max activity, inactive:
C/C=C/c1cnc2c(c1)C(=O)N([C@@H](C)CO)C[C@H](C)[C@H](CN(C)Cc1ccc(F)cc1)O2 9.72%
O=C(N[C@H]1C=C[C@@H](CC(=O)N2CCc3ccccc3C2)O[C@@H]1CO)C1CC1 -6.96%
CC(C)C#Cc1ccc2c(c1)O[C@@H](CN(C)Cc1cccnc1)[C@H](C)CN([C@H](C)CO)S2(=O)=O 36.4%
COc1ccc(-c2ccc([C@@H]3[C@H](C#N)N(C(=O)C4CCCC4)[C@H]3CO)cc2)cc1 -7.24% [at 1.95 µM]
C/C=C/c1cnc2c(c1)C(=O)N([C@H](C)CO)C[C@H](C)[C@H](CN(C)Cc1ccc(F)cc1)O2 14.8%
COc1cccc(-c2ccc3c(c2)O[C@H](CN(C)Cc2ccncc2)[C@@H](C)CN([C@@H](C)CO)S3(=O)=O)c1 21.8% [at 35 µM]
CO[C@H]1CN(C)C(=O)c2cc(NC(=O)c3cccc(F)c3)ccc2OC[C@@H](C)N(C(C)=O)C[C@H]1C 19% [at 8 µM]
CC(C)CC#Cc1ccc2c(c1)O[C@H](CN(C)Cc1cccnc1)[C@@H](C)CN([C@@H](C)CO)S2(=O)=O 39.7%
CO[C@H]1CN(C)C(=O)c2cc(NC(=O)Nc3cccc(F)c3)ccc2OC[C@@H](C)N(C)C[C@H]1C -11.4% [at 1.95 µM]
C[C@H](CO)N1C[C@H](C)[C@@H](CN(C)Cc2cccnc2)Oc2cc(C#CC3CCCCC3)ccc2S1(=O)=O 30.4%
O=C(C[C@H]1C[C@@H]2c3cc(NC(=O)Nc4ccc(F)cc4)ccc3O[C@@H]2[C@H](CO)O1)NC1CCCCC1 16%
CCCC(=O)Nc1ccc2c(c1)OC[C@@H](C)N(Cc1ccncc1)C[C@H](C)[C@H](OC)CN(C)C2=O 14.1%
O=C(C[C@@H]1C[C@H]2c3cc(NC(=O)Nc4ccc(C(F)(F)F)cc4)ccc3O[C@H]2[C@@H](CO)O1)NC1CCCCC1 -15.4% [at 1.95 µM]
CO[C@H]1CN(C)C(=O)c2cc(NC(=O)c3ccccc3)ccc2OC[C@H](C)N(C(=O)CN(C)C)C[C@H]1C -13% [at 1.95 µM]
CO[C@@H]1CN(C)C(=O)c2cc(NC(=O)c3cc(C)on3)ccc2OC[C@@H](C)N(C(C)=O)C[C@@H]1C -12.6% [at 1.95 µM]
O=C(C[C@H]1CC[C@H]2[C@@H](COC[C@H](O)CN2Cc2cc(F)ccc2F)O1)NCc1ccc(F)cc1 -6.27%
O=C(C[C@H]1CC[C@H]2[C@@H](COC[C@@H](O)CN2Cc2cc(F)ccc2F)O1)NCc1ccc(Cl)cc1 12.5%
C[C@H](CO)N1C[C@H](C)[C@H](CN(C)C)Oc2cc(-c3ccccc3F)ccc2S1(=O)=O -3.75% [at 1.95 µM]
COc1ccc(S(=O)(=O)Nc2cccc3c2O[C@@H](CN(C)S(=O)(=O)c2c(C)noc2C)[C@H](C)CN([C@H](C)CO)C3=O)cc1 14.4%
Cc1ccc(-c2ccc3c(c2)O[C@@H](CN(C)Cc2ccncc2)[C@@H](C)CN([C@@H](C)CO)S3(=O)=O)cc1 21.6%
CCC(=O)Nc1ccc2c(c1)OC[C@@H](C)N(CC1CCCCC1)C[C@H](C)[C@H](OC)CN(C)C2=O 11.5%
CC(C)[C@@H](C)NC(=O)N(C)C[C@@H]1OCc2ccccc2-c2ccccc2C(=O)N([C@@H](C)CO)C[C@H]1C 34.8%
CO[C@H]1CN(C)C(=O)c2ccc(NC(=O)C3CC3)cc2OC[C@@H](C)N(Cc2cncnc2)C[C@@H]1C -5.55%
COc1ccc(-c2ccc3n(c2=O)C[C@H]2[C@H](CO)[C@@H](C(=O)N4CCOCC4)[C@@H]3N2C)cc1 -4.95%
CC(C)CC#Cc1ccc2c(c1)O[C@H](CN(C)Cc1ccncc1)[C@H](C)CN([C@H](C)CO)S2(=O)=O 19.2% [at 8 µM]
C[C@H]1CN([C@@H](C)CO)C(=O)c2cc(C#CCN(C)C)cnc2O[C@@H]1CN(C)Cc1ccc(C(=O)O)cc1 -11.6% [at 1.95 µM]
O=C(Nc1ccc(Cl)c(Cl)c1)N[C@@H]1CC[C@@H](CCn2cc(C3CCCCC3)nn2)O[C@@H]1CO 30.5% [at 0.5 µM]
COc1ccccc1CNC(=O)C[C@H]1C[C@@H]2c3cc(NC(=O)NC4CCCC4)ccc3O[C@@H]2[C@@H](CO)O1 12.1%
COc1cccc(C#Cc2ccc3c(c2)O[C@@H](CN(C)C)[C@H](C)CN([C@@H](C)CO)S3(=O)=O)c1 41.9%
COc1cccc(C#Cc2ccc3c(c2)O[C@H](CN(C)C)[C@H](C)CN([C@@H](C)CO)S3(=O)=O)c1 -8.62% [at 1.95 µM]
C[C@H]1CN([C@@H](C)CO)S(=O)(=O)c2ccc(C#Cc3ccccc3F)cc2O[C@@H]1CN(C)C 20.5%
C[C@H](CO)N1C[C@H](C)[C@@H](CN(C)C)Oc2cc(C#Cc3ccc(F)cc3)ccc2S1(=O)=O 18.3%
C[C@@H]1CN([C@H](C)CO)S(=O)(=O)c2ccc(C#Cc3ccc(F)cc3)cc2O[C@@H]1CN(C)S(C)(=O)=O -24% [at 1.95 µM]
C[C@@H]1CN([C@@H](C)CO)S(=O)(=O)c2ccc(C#Cc3cccc(F)c3)cc2O[C@@H]1CN(C)C 8.04%
CC(C)NC(=O)N(C)C[C@H]1Oc2cc(C#Cc3cccc(F)c3)ccc2S(=O)(=O)N([C@@H](C)CO)C[C@@H]1C 30.3%
COc1cccc(C#Cc2ccc3c(c2)O[C@H](CN(C)C)[C@@H](C)CN([C@H](C)CO)S3(=O)=O)c1 8.78%
CCCN1C[C@@H](C)[C@@H](OC)CN(C)C(=O)c2cc(NC(=O)CC)ccc2OC[C@@H]1C 8.06%
C[C@H](CO)N1C[C@H](C)[C@H](CN(C)C(=O)Nc2cccc(F)c2)Oc2cc(C#CC3(O)CCCC3)ccc2S1(=O)=O 50.2%
Cc1ccc(-c2ccc3c(c2)O[C@H](CN(C)Cc2cccnc2)[C@@H](C)CN([C@@H](C)CO)S3(=O)=O)cc1 36.5%
CO[C@H]1CN(C)C(=O)c2ccc(NC(=O)c3cccc(F)c3)cc2OC[C@H](C)N(C(C)=O)C[C@@H]1C -20.5%
COc1ccc(S(=O)(=O)N(C)C[C@@H]2Oc3ncc(-c4ccc(F)cc4)cc3C(=O)N([C@H](C)CO)C[C@@H]2C)cc1 -7.45%
C[C@H](C(=O)N(C)C[C@H]1OCc2ccccc2-c2ccccc2C(=O)N([C@@H](C)CO)C[C@@H]1C)c1ccccc1 -4.71% [at 0.5 µM]
C[C@@H]1CN([C@H](C)CO)C(=O)c2cc(C#CCN(C)C)cnc2O[C@H]1CN(C)Cc1ccccc1F 24.5%
NC(=O)[C@H]1[C@@H]2C(=O)O[C@@H](c3ccccc3)[C@@H](c3ccccc3)N2[C@@H](c2ccccc2OCCO)[C@]12C(=O)Nc1ccc(C#CC3(O)CCCCCC3)cc12 16.8% [at 8 µM]
COc1ccc(C#Cc2ccc3c(c2)[C@]2(C(=O)N3)[C@H](C(N)=O)[C@H]3C(=O)O[C@H](c4ccccc4)[C@H](c4ccccc4)N3[C@@H]2c2ccc(O)cc2)cc1 23.8%
CC(=O)N(C)C[C@@H]1Oc2ncc(C#Cc3ccc(F)cc3)cc2C(=O)N([C@H](C)CO)C[C@@H]1C 22.7%
C[C@H]1CN([C@@H](C)CO)C(=O)c2cc(NC(=O)Nc3cccc4ccccc34)ccc2O[C@@H]1CN(C)S(=O)(=O)c1ccccc1 37.2%
CO[C@H]1CN(C)C(=O)c2cc(NS(C)(=O)=O)ccc2OC[C@H](C)N(Cc2ccccn2)C[C@@H]1C 2.2%
CO[C@H](CN(C)Cc1cc(F)ccc1F)[C@@H](C)CN(C(=O)Nc1ccc(F)cc1)[C@@H](C)CO 21.5%
C/C=C/[C@@H](CCn1cc(CCO)nn1)[Si](C)(C)c1ccc(OC)cc1 -14.8% [at 0.5 µM]
C[C@H](NC(=O)N(C)C[C@@H]1OCc2ccccc2-c2c(n(C)c3ccccc23)C(=O)N([C@@H](C)CO)C[C@H]1C)c1ccccc1 26.5% [at 8 µM]
CN(C)CCCNC(=O)[C@H]1[C@H](CO)[C@H]2Cn3c(ccc(-c4cccc(F)c4)c3=O)[C@@H]1N2C -8.59%
CNC[C@H]1Oc2cc(-c3ccccc3F)ccc2S(=O)(=O)N([C@H](C)CO)C[C@@H]1C 14%
Cc1ccccc1-c1ccc2c(c1)O[C@@H](CN(C)Cc1ccncc1)[C@@H](C)CN([C@@H](C)CO)S2(=O)=O 40.4%
C/C=C/c1cnc2c(c1)C(=O)N([C@@H](C)CO)C[C@@H](C)[C@@H](CN(C)Cc1ccc(F)cc1)O2 19.7%
C[C@H](CO)N1C[C@H](C)[C@H](CN(C)Cc2ccc(C(=O)O)cc2)Oc2ncc(C#CCN(C)C)cc2C1=O -7.61% [at 8 µM]
CO[C@@H]1CN(C)C(=O)c2ccc(NC(=O)c3nc4ccccc4s3)cc2OC[C@H](C)N(Cc2cccnc2)C[C@@H]1C -17.1% [at 1.95 µM]
CCCN1C[C@H](C)[C@@H](OC)CN(C)C(=O)c2cc(NC(=O)CC)ccc2OC[C@H]1C -10.4% [at 0.5 µM]
Cc1ccc(-c2ccc3c(c2)O[C@H](CN(C)Cc2ccncc2)[C@@H](C)CN([C@H](C)CO)S3(=O)=O)cc1 -11.4% [at 8 µM]

From PubChem BioAssay AID1224921 (Broad Institute, 2016)
